# Where “and” joins values, the source holds several entries; their conditions need not be identical. Equal values may be shown once. Inconclusive results are not listed. A call without a number means that no potency is given here. Where a structure was tested more than once in an assay, its records may differ in their call. Calls of active or inactive are those of the source. Unless noted, the call rests on the fitted dose curve; in most records, active means well fitted curve in the direction sought with a large enough effect in the repeat runs; inconclusive means weak or mixed curves; inactive means no such curve, though single readings can be large; an effect the other way counts as inactive or inconclusive.
# Key:
# [1] = qHTS assay to identify aromatase inhibitors - cell viability counter screen (AID 743084);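 further: cells stimulated with testosterone during compound exposure; nearly all actives have a fitted effect of over 55% in size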; further: potency means the concentration at half of the fitted maximal effect
# [2] = target: Aryl hydrocarbon receptor (Homo sapiens) (UniProt P35869); experiment: qHTS assay to identify small molecule that activate the aryl hydrocarbon receptor (AhR) signaling pathway (AID 743085); further: nearly all actives have a fitted effect of over 15% in size; further: potency means the concentration at half of the fitted maximal effect;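 on activation: HG2L7.5c1 human HepG2 liver cells with stably integrated DRE-driven firefly reporter; series mostly up to about 70 µM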
# Method in brief: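 Compounds were tested in HepG2 hepatocellular carcinoma cells harbouring a stably integrated luciferase gene under control of 20 DREs. Increased reporter signal after 24 h treatment at 37C was taken as AhR activation.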
# [3] = qHTS assay to identify small molecule that activate the aryl hydrocarbon receptor (AhR) signaling pathway - cell viability counter screen (AID 743086); further: nearly all actives have a fitted effect of over 45% in size; further: potency means the concentration at half of the fitted maximal effect
# Method in brief: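 HepG2-AhR-luc (HG2L7.5c1) cells, 4000/well, were preincubated 5 h at 37C, exposed to compound in qHTS format for 24 hr at 37C, then given CellTiter-Fluor for 30 min; viability was read as fluorescence in the reporter wells.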
# [4] = target: Peroxisome proliferator-activated receptor gamma (Homo sapiens) (UniProt P37231); experiment: qHTS assay to identify small molecule agonists of the peroxisome proliferator-activated receptor gamma (PPARg) signaling pathway (AID 743094; active means well fitted activation curve with a large enough effect in the signal ratio in the repeat runs, not every such curve was filed as active; the % refers to the signal ratio; further: potency means the concentration at half of the fitted maximal effect)
# Method in brief: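 Following 5 h plating at 37C, PPARg-bla HEK293H cells receive compound or DMSO for 17 h; fluorescence intensity is recorded after LiveBLAzer B/G loading for 1 h at room temperature.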
# [5] = target: Peroxisome proliferator-activated receptor gamma (Homo sapiens) (UniProt P37231); experiment: qHTS assay to identify small molecule antagonists of the peroxisome proliferator-activated receptor gamma (PPARg) signaling pathway (AID 743191; calls by dose curve; further: nearly all actives have a fitted effect of over 30% in size; further: potency means the concentration at half of the fitted maximal effect)
# Method in brief: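 GeneBLAzer PPARg UAS-bla HEK293H cells carrying a UAS-driven beta-lactamase reporter were plated at 3000 cells/well, preincubated 5 h at 37C, then given compound for 17 h at 37C; LiveBLAzer B/G FRET substrate was read after 1 h at room temperature.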
# [6] = qHTS assay to identify small molecule antagonists of the peroxisome proliferator-activated receptor gamma (PPARg) signaling pathway - cell viability counter screen (AID 743194); further: nearly all actives have a fitted effect of over 55% in size; further: potency means the concentration at half of the fitted maximal effect
# Method in brief: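 PPARg-UAS-bla HEK293H cells were plated, rested 5 h at 37 C, then treated with compounds plus rosiglitazone (50 nM final) for 17 h at 37 C; viability was then read by CellTiter-Glo luminescence after 30 min at room temperature.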
# [7] = qHTS assay for small molecule agonists of the antioxidant response element (ARE) signaling pathway - cell viability counter screen (AID 743203; calls by dose curve; further: nearly all actives have a fitted effect of over 55% in size; further: potency means the concentration at half of the fitted maximal effect)
# Method in brief: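 Compounds in DMSO were pinned onto ARE-bla HepG2 cells plated 5 hrs earlier at 2,000 cells/well. Sixteen hours later at 37C/5% CO2, CellTiter-Glo was added and luminescence measured after 30 min at room temperature.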
# [8] = qHTS assay for small molecule activators of the heat shock response signaling pathway - cell viability counter screen (AID 743209); further: nearly all actives have a fitted effect of over 50% in size; further: potency means the concentration at half of the fitted maximal effect
# Method in brief: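 Counter screen for cytotoxicity in HeLa HSE-bla reporter cells. Treatment was 5 h at 37 C; viability was detected by luminescent ATP assay (CellTiter-Glo) in the same wells as the beta-lactamase read.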
# [9] = target: Peroxisome proliferator-activated receptor delta (Homo sapiens) (UniProt Q03181); experiment: qHTS assay to identify small molecule agonists of the peroxisome proliferator-activated receptor delta (PPARd) signaling pathway (AID 743212; calls by dose curve)
# Method in brief: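 A PPARd-bla HEK293H line with beta-lactamase under an Upstream Activator Sequence is treated with compounds at 37 C. Substrate loading for 2 h at room temperature precedes the fluorescence measurement.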
# [10] = qHTS assay to identify small molecule antagonists of the peroxisome proliferator-activated receptor delta (PPARd) signaling pathway - cell viability counter screen (AID 743213); further: nearly all actives have a fitted effect of over 50% in size; further: potency means the concentration at half of the fitted maximal effect
# Method in brief: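 Cytotoxicity counter screen: CellTiter-Glo luminescence read 30 min after addition, in the same wells as the reporter assay. There, PPARd UAS-bla HEK293H cells (3000/well) were treated 17 h at 37 C with compound and 300 nM L165041.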
# [11] = qHTS assay to identify small molecule agonists of the farnesoid-X-receptor (FXR) signaling pathway - cell viability counter screen (AID 743218); further: nearly all actives have a fitted effect of over 45% in size; further: potency means the concentration at half of the fitted maximal effect
# Method in brief: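 After 16 h at 37 C with test compounds, FXR-bla HEK 293T cells were given LiveBLAzer B/G substrate for 2 h at RT and then CellTiter-Glo; luminescence was taken after 30 min.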
# [12] = qHTS assay to identify small molecule antagonists of the farnesoid-X-receptor (FXR) signaling pathway - cell viability counter screen (AID 743221; active means well fitted cell-killing curve with a large enough effect in the repeat runs, not every such curve was filed as active; further: nearly all actives have a fitted effect of over 50% in size; further: potency means the concentration at half of the fitted maximal effect)
# Method in brief: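 Multiplexed counter screen: viability of FXR-bla HEK 293T cells under agonist stimulation by chenodeoxycholic acid (50 uM, final) and test compound for 16 h at 37 C, measured by CellTiter-Glo luminescence in the reporter wells.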
# [13] = target: Vitamin D3 receptor (Homo sapiens) (UniProt P11473); experiment: qHTS assay to identify small molecule antagonists of the vitamin D receptor (VDR) signaling pathway (AID 743223; active means well fitted inhibition curve with a large enough effect in the signal ratio in the repeat runs, not every such curve was filed as active; the % refers to the signal ratio; further: potency means the concentration at half of the fitted maximal effect)
# Method in brief: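 Cells carrying a VDR-driven beta-lactamase reporter (VDR-bla) were co-treated with compound and 3 nM final 1alpha,25-dihydroxyvitamin D3 for 16 h at 37C; reporter activity was measured as FRET substrate fluorescence after 2 h at room temperature.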
# [14] = qHTS assay for small molecule agonists of the antioxidant response element (ARE) signaling pathway (AID 743202; active means well fitted activation curve with a large enough effect in the signal ratio in the repeat runs, not every such curve was filed as active; the % refers to the signal ratio)
# Method in brief: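 Compounds delivered in DMSO to ARE-bla HepG2 cells (2,000 cells/well, pre-incubated 5 h) and left 16 h at 37 C. LiveBLAzer B/G FRET substrate then added for 2 h at RT before fluorescence reading.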
# [15] = qHTS assay for small molecule activators of the heat shock response signaling pathway (AID 743210; active means well fitted activation curve with a large enough effect in the signal ratio in the repeat runs, with a control signal flat, not every such curve was filed as active; the % refers to the signal ratio;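 further: HeLa cells with beta-lactamase reporter driven by heat shock elements; series mostly up to about 63 µM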)
# Method in brief: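 Reporter gene assay: HeLa cells stably bearing an HSE-bla construct, compound treatment 5 h at 37 C, LiveBLAzer substrate 2.5 h at RT, fluorescence intensity.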
# [16] = qHTS assay to identify small molecule agonists of the peroxisome proliferator-activated receptor delta (PPARd) signaling pathway - cell viability counter screen (AID 743211); further: nearly all actives have a fitted effect of over 55% in size; further: potency means the concentration at half of the fitted maximal effect
# Method in brief: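 Counter screen for cytotoxicity run in parallel with the PPARd reporter screen. Beta-lactamase reporter HEK293H cells exposed to compounds 17 h; ATP-based CellTiter-Glo luminescence quantified viability.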
# [17] = target: Peroxisome proliferator-activated receptor delta (Homo sapiens) (UniProt Q03181); experiment: qHTS assay to identify small molecule antagonists of the peroxisome proliferator-activated receptor delta (PPARd) signaling pathway (AID 743215; active means well fitted inhibition curve with a large enough effect in the signal ratio in the repeat runs, not every such curve was filed as active; the % refers to the signal ratio;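 further: cells stimulated with agonist L165041 at 300 nM final during compound exposure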; further: potency means the concentration at half of the fitted maximal effect)
# Method in brief: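 With L165041 present at 300 nM final, compounds were incubated 17 h at 37 C on PPARd UAS-bla HEK293H cells. A FRET-based beta-lactamase substrate was then applied for 2 h at room temperature and fluorescence intensity recorded.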
# [18] = target: Vitamin D3 receptor (Homo sapiens) (UniProt P11473); experiment: qHTS assay to identify small molecule agonists of the vitamin D receptor (VDR) signaling pathway (AID 743222; calls by dose curve)
# Method in brief: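 VDR-bla cells were seeded, left 4 h, treated with compounds in DMSO for 16 h, incubated 2 h at RT with B/G FRET substrate, and read for fluorescence.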
# [19] = target: Bile acid receptor (Homo sapiens) (UniProt Q96RI1); experiment: qHTS assay to identify small molecule antagonists of the farnesoid-X-receptor (FXR) signaling pathway (AID 743217; active means well fitted inhibition curve with a large enough effect in the signal ratio in the repeat runs, not every such curve was filed as active; the % refers to the signal ratio; further: potency means the concentration at half of the fitted maximal effect)
# Method in brief: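 In this cell-based antagonist screen, inhibition of CDCA-driven (50 uM final) UAS-beta-lactamase expression in HEK 293T cells was measured by FRET fluorescence following 16 h compound exposure at 37 °C.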
# [20] = target: Bile acid receptor (Homo sapiens) (UniProt Q96RI1); experiment: qHTS assay to identify small molecule agonists of the farnesoid-X-receptor (FXR) signaling pathway (AID 743220; active means well fitted activation curve with a large enough effect in the signal ratio in the repeat runs, not every such curve was filed as active; the % refers to the signal ratio)
# Method in brief: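 Beta-lactamase reporter under UAS control in GeneBLAzer FXR HEK 293T cells (5000/well) measured with LiveBLAzer FRET substrate after 2 h at room temperature. Compound exposure lasted 16 h at 37C.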
# Sequence of Peroxisome proliferator-activated receptor delta (Homo sapiens) (Q03181 whole entry, looked up): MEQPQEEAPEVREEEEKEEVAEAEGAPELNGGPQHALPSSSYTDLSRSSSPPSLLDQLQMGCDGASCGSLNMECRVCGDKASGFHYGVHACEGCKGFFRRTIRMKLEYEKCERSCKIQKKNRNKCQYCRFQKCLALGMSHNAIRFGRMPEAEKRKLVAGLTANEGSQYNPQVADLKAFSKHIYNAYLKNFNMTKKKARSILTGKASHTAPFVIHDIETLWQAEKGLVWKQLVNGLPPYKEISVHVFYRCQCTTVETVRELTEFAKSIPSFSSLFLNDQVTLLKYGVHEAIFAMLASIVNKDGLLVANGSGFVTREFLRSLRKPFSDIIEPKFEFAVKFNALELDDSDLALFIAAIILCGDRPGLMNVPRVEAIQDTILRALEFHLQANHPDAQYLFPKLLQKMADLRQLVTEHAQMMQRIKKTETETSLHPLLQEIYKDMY
# Sequence of Peroxisome proliferator-activated receptor gamma (Homo sapiens) (P37231 whole entry, looked up): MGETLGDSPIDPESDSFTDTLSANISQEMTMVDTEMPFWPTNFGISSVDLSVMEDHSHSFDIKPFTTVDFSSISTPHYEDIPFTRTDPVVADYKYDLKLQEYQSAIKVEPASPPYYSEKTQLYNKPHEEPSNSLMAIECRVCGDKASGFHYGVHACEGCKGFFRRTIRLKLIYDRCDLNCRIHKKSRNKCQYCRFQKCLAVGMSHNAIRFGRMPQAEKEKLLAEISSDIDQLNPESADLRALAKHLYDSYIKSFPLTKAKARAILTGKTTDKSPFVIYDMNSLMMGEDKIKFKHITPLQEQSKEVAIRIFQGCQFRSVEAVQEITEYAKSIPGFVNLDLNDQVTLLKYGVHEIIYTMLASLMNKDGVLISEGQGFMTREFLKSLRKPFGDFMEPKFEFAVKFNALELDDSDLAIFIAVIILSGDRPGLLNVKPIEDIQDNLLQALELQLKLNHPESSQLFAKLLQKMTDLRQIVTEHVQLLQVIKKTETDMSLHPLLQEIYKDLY
# Sequence of Vitamin D3 receptor (Homo sapiens) (P11473 whole entry, looked up): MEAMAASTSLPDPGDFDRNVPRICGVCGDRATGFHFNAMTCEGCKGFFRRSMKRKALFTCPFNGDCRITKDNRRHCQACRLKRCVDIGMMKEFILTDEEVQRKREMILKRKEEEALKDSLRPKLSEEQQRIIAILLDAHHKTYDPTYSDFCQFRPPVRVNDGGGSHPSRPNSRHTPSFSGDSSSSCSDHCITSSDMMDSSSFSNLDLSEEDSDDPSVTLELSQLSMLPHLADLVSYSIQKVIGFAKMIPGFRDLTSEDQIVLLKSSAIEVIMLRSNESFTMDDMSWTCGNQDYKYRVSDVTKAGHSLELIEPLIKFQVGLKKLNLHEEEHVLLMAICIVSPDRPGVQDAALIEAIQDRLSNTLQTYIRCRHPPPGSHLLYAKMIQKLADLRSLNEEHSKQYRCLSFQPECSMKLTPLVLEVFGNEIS
# Sequence of Bile acid receptor (Homo sapiens) (Q96RI1 whole entry, looked up): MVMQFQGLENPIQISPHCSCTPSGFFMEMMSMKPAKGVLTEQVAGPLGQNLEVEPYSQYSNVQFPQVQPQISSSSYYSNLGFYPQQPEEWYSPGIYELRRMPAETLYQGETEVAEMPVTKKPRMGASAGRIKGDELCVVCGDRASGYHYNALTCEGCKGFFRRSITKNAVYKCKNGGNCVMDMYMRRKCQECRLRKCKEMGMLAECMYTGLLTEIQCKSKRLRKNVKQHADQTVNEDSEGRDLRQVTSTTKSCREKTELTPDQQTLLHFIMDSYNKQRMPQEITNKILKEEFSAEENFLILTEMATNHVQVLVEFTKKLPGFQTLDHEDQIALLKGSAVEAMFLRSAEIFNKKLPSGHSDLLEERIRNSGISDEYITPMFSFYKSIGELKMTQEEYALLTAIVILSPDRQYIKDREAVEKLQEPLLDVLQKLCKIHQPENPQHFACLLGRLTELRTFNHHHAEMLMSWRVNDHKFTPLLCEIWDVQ
# Sequence of Aryl hydrocarbon receptor (Homo sapiens) (P35869 whole entry, looked up): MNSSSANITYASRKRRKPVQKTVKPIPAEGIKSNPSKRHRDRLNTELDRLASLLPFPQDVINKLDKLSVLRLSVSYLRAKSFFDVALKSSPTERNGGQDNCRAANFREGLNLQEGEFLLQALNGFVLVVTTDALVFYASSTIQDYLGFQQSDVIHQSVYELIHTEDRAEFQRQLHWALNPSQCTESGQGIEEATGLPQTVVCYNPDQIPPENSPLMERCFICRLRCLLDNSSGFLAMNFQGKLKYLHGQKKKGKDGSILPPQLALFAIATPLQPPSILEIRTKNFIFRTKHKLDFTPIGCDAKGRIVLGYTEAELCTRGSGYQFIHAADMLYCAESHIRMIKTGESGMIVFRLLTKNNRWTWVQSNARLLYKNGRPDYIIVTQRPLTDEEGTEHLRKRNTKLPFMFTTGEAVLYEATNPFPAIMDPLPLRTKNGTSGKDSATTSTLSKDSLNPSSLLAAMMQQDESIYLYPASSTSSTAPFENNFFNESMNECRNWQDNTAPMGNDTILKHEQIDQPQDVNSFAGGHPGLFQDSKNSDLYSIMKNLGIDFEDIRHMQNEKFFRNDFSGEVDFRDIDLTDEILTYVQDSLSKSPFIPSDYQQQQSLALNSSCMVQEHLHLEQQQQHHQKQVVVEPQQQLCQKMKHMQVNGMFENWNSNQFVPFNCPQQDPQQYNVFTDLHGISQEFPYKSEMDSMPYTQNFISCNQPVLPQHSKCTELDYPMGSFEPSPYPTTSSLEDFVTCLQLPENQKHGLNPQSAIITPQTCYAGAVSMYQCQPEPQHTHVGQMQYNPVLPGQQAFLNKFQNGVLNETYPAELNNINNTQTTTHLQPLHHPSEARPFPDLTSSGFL
Structure (SMILES),Potency [1],Potency [2],Potency [3],Potency [4],Potency [5],Potency [6],Potency [7],Potency [8],outcome [9],Potency [10],Potency [11],Potency [12],Potency [13],Potency [14],Potency [15],Potency [16],Potency [17],Potency [18],Potency [19],Potency [20]
C/C=C/C=N/NC(=O)c1ccncc1,inactive,9.44 µM (active),inactive,inactive,inactive,inactive,inactive,18.8 µM (active),inactive,inactive,inactive,inactive,inactive,,,,,,,
NC(=O)c1ccccc1N,inactive,inactive,inactive,inactive,inactive,inactive,inactive,inactive,inactive,inactive,inactive,inactive,inactive,inactive,inactive,inactive,inactive,inactive,,
O=C(O)CCCCCCC(=O)O,inactive,inactive,inactive,inactive,inactive,inactive,inactive,inactive,,,inactive,inactive,inactive,,inactive,inactive,,inactive,inactive,
CCC(=O)OCCc1ccccc1,inactive,inactive,inactive,inactive,inactive,inactive,inactive,,,,inactive,inactive,,,,,,inactive,,inactive
CNC(=O)c1cc(Oc2ccc(NC(=O)Nc3ccc(Cl)c(C(F)(F)F)c3)cc2)ccn1,23.7 µM (active),inactive,18.8 µM (active),,10.6 µM (active),18.8 µM (active),,inactive,inactive,,21.1 µM (active),29.8 µM (active),,,,15 µM (active),,inactive,,inactive
SCCCCCCCCS,inactive,inactive,inactive,inactive,,inactive,43.3 µM (active),,inactive,inactive,inactive,,inactive,,,,inactive,inactive,inactive,inactive
O=C1C=CC(=O)N1c1ccccc1,9.69 µM (active),inactive,61.1 µM (active),,,13.8 µM (active),12.2 µM (active),21.9 µM (active),,15.5 µM (active),49 µM (active),,12.3 µM (active),,,15.5 µM (active),,,54.9 µM (active),
[O]=[Zr],inactive,inactive,inactive,inactive,,inactive,inactive,inactive,,inactive,inactive,,,,,inactive,,,inactive,inactive
CSc1ccc2c(c1)N(CCC1CCCCN1C)c1ccccc1S2 (configuration not stated),21.6 µM (active),inactive,27.2 µM (active),,,38.7 µM (active) and 15 µM (active),27.2 µM (active) and 23.7 µM (active),54.7 µM (active) and 29.8 µM (active),inactive,,21.8 µM (active) and 16.8 µM (active),38.7 µM (active) and 29.8 µM (active),,,,inactive and 9.44 µM (active),26.6 µM (active),inactive,,
CC(=O)Oc1ccc(C2(c3ccc(OC(C)=O)cc3)Oc3ccccc3NC2=O)cc1,inactive,inactive,inactive,inactive,,inactive,inactive,inactive,inactive,,,inactive,,,inactive,inactive,,,,inactive
CCO[Si](CCCSSSSCCC[Si](OCC)(OCC)OCC)(OCC)OCC,inactive,inactive,inactive,inactive,,inactive,inactive,inactive,,inactive,inactive,inactive,,,inactive,,,inactive,,
CC(COC(=O)c1ccccc1)OC(=O)c1ccccc1 (configuration not stated),inactive,inactive,inactive,inactive,,,inactive,inactive,,inactive,,,inactive,,inactive,inactive,,,,
CCN(CC)CCSC(=O)C(c1ccccc1)c1ccccc1,inactive,inactive,inactive,,,inactive,inactive,inactive,,,,inactive,inactive,inactive,,,,inactive,,
CCN=c1cc2oc3cc(NCC)c(C)cc3c(-c3ccccc3C(=O)OCC)c-2cc1C,1.21 µM (active) and 1.93 µM (active),inactive,6.83 µM (active) and 7.7 µM (active),,,10.9 µM (active) and 6.92 µM (active),60.9 µM (active) and 30.6 µM (active),30.8 µM (active) and 19.5 µM (active),inactive,38.8 µM (active) and 24.5 µM (active),48.8 µM (active) and 38.9 µM (active),,,,,48.8 µM (active) and 27.5 µM (active),,,,inactive
CSc1c(Cl)c(Cl)c(Cl)c(Cl)c1Cl,inactive,inactive,inactive,inactive,,,,,,inactive,,,inactive,,,,,inactive,,inactive
C[C@@H]1CC[C@H]2C(C)(C)[C@H]3C[C@@]12CC[C@@]3(C)O,inactive,inactive,inactive,inactive,,inactive,inactive,,inactive,inactive,,inactive,,,,,inactive,,inactive,inactive
COc1cc(C(=O)NS(=O)(=O)c2ccccc2C)ccc1Cc1cn(C)c2ccc(NC(=O)OC3CCCC3)cc12,inactive,26.6 µM (active),inactive,0.169 µM (active),,,inactive,inactive,,inactive,,inactive,inactive,,inactive,,,,,
Clc1ccc(C(Cn2ccnc2)OCc2ccsc2Cl)c(Cl)c1 (configuration not stated),inactive,inactive,26.6 µM (active),inactive,,,,inactive,,,18.8 µM (active),,,,,29.8 µM (active),,inactive,,
S=P(N1CC1)(N1CC1)N1CC1,inactive,inactive,inactive,inactive,,,,,inactive,,,inactive,,,,inactive,,,,inactive
CCCC(CC)CCCCCCCN (configuration not stated),inactive,inactive,inactive,inactive,,,,inactive,inactive,inactive,inactive,,inactive,inactive,,inactive,inactive,inactive,,
